Data from PubChem BioAssay AID1159580 (chemical genetic matrix, 2015).
The campaign covered roughly 5,500 compounds. About 2,000 (36%) were called active. Roughly 18% stayed inconclusive and do not appear here. No stated cut-off is given here; in the data, active means normalized growth mostly below about 0.91 (no sharp cut-off); inconclusive means no clear call, values can overlap the other calls; inactive means mostly above about 0.92. The list shows a part of the results.

Test: chemical genetic growth profiling, strain panel (AID 1159580);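 further: tested at 20 µM; growth read once vehicle control cultures reached saturation at 30 °C; 1 = growth at the plate median or of vehicle wells; lower values mean less growth of the strain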
Conditions: growth OD

Measured: normalized growth

O=C1[C@H](CCC(O)c2ccc(F)cc2)[C@@H](c2ccc(O)cc2)N1c1ccc(F)cc1 (some centres not stated)
inactive: S. cerevisiae deletion strains, locus YJR075W, strain HOC1, hits give low values 0.986 | S. cerevisiae deletion strains, locus YKL009W, strain mrt4, hits give low values 0.944 | S. cerevisiae deletion strains, locus YKL068W, hits give low values 0.989 | S. cerevisiae deletion strains, locus YKL085W, strain MDH1 (second series), hits give low values 0.983 | S. cerevisiae deletion strains, locus YKL085W, strain MDH1, hits give low values 0.983 | S. cerevisiae deletion strains, locus YKL160W, strain elf1, hits give low values 0.974 | S. cerevisiae deletion strains, locus YKL190W, strain CNB1, hits give low values 0.995 | S. cerevisiae deletion strains, locus YKR001C, strain vps1, hits give low values 0.968 | S. cerevisiae deletion strains, locus YKR026C, strain gcn3, hits give low values 0.961 | S. cerevisiae deletion strains, locus YKR091W, strain srl3, hits give low values 0.977 | S. cerevisiae deletion strains, locus YLL001W, strain dnm1, hits give low values 0.937 | S. cerevisiae deletion strains, locus YLL026W, hits give low values 0.977 | S. cerevisiae deletion strains, locus YLL041C, strain sdh2, hits give low values 0.967 | S. cerevisiae deletion strains, locus YLR027C, strain aat2, hits give low values 0.98 | S. cerevisiae deletion strains, locus YLR039C, strain RIC1, hits give low values 0.995 | S. cerevisiae deletion strains, locus YLR058C, strain SHM2, hits give low values 0.982 | S. cerevisiae deletion strains, locus YLR102C, strain apc9, hits give low values 0.972 | S. cerevisiae deletion strains, locus YLR113W, strain HOG1, hits give low values 1 | S. cerevisiae deletion strains, locus YLR221C, strain rsa3, hits give low values 0.986 | S. cerevisiae deletion strains, locus YLR258W, strain gsy2, hits give low values 0.972 | S. cerevisiae deletion strains, locus YLR262C, strain YPT6 (second series), hits give low values 0.988 | S. cerevisiae deletion strains, locus YLR262C, strain YPT6, hits give low values 0.978 | S. cerevisiae deletion strains, locus YLR268W, strain sec22, hits give low values 0.96 | S. cerevisiae deletion strains, locus YLR320W, strain mms22, hits give low values 0.975 | S. cerevisiae deletion strains, locus YLR330W, strain CHS5, hits give low values 0.988 | S. cerevisiae deletion strains, locus YLR342W, strain FKS1 (second series), hits give low values 1.01 | S. cerevisiae deletion strains, locus YLR342W, strain FKS1, hits give low values 0.973 | S. cerevisiae deletion strains, locus YLR357W, strain rsc2, hits give low values 0.978 | S. cerevisiae deletion strains, locus YLR370C, strain arc18, hits give low values 0.967 | S. cerevisiae deletion strains, locus YLR371W, strain rom2, hits give low values 0.971 | S. cerevisiae deletion strains, locus YLR384C, strain iki3, hits give low values 0.976 | S. cerevisiae deletion strains, locus YLR418C, strain cdc73, hits give low values 0.948 | S. cerevisiae deletion strains, locus YML016C, strain PPZ1, hits give low values 0.989 | S. cerevisiae deletion strains, locus YML032C, strain rad52, hits give low values 0.979 | S. cerevisiae deletion strains, locus YML120C, strain ndi1, hits give low values 0.968 | S. cerevisiae deletion strains, locus YML124C, strain tub3, hits give low values 0.977 | S. cerevisiae deletion strains, locus YMR058W, strain fet3, hits give low values 0.977 | S. cerevisiae deletion strains, locus YMR078C, strain ctf18, hits give low values 0.968 | S. cerevisiae deletion strains, locus YMR125W, strain sto1, hits give low values 0.971 | S. cerevisiae deletion strains, locus YMR129W, hits give low values 0.962 | S. cerevisiae deletion strains, locus YMR205C, strain PFK2, hits give low values 0.944 | S. cerevisiae deletion strains, locus YMR223W, strain ubp8, hits give low values 0.987 | S. cerevisiae deletion strains, locus YMR231W, strain pep5, hits give low values 0.994 | S. cerevisiae deletion strains, locus YMR263W, strain SAP30, hits give low values 0.997 | S. cerevisiae deletion strains, locus YMR307W, strain GAS1, hits give low values 0.976 | S. cerevisiae deletion strains, locus YNL067W, strain RPL9B, hits give low values 1 | S. cerevisiae deletion strains, locus YNL071W, strain lat1, hits give low values 0.984 | S. cerevisiae deletion strains, locus YNL128W, strain TEP1, hits give low values 0.994 | S. cerevisiae deletion strains, locus YNL153C, strain GIM3, hits give low values 0.995 | S. cerevisiae deletion strains, locus YNL183C, strain NPR1, hits give low values 0.961 | S. cerevisiae deletion strains, locus YNL209W, strain ssb2, hits give low values 0.99 | S. cerevisiae deletion strains, locus YNL233W, strain BNI4, hits give low values 0.984 | S. cerevisiae deletion strains, locus YNL248C, strain rpa49, hits give low values 0.965 | S. cerevisiae deletion strains, locus YNL250W, strain rad50, hits give low values 0.974 | S. cerevisiae deletion strains, locus YNL271C, strain bni1, hits give low values 0.968 | S. cerevisiae deletion strains, locus YNL298W, strain CLA4, hits give low values 0.961 | S. cerevisiae deletion strains, locus YNL307C, strain MCK1, hits give low values 0.961 | S. cerevisiae deletion strains, locus YNL322C, strain KRE1 (second series), hits give low values 0.971 | S. cerevisiae deletion strains, locus YNL322C, strain KRE1, hits give low values 0.994 | S. cerevisiae deletion strains, locus YNR049C, strain mso1, hits give low values 0.962 | S. cerevisiae deletion strains, locus YNR052C, strain pop2, hits give low values 0.973 | S. cerevisiae deletion strains, locus YOL006C, strain TOP1, hits give low values 0.908 | S. cerevisiae deletion strains, locus YOL012C, strain htz1 1.05 | S. cerevisiae deletion strains, locus YOL147C, strain pex11, hits give low values 0.975 | S. cerevisiae deletion strains, locus YOR001W, strain rrp6, hits give low values 0.967 | S. cerevisiae deletion strains, locus YOR061W, strain CKA2, hits give low values 0.984 | S. cerevisiae deletion strains, locus YOR069W, strain VPS5, hits give low values 0.987 | S. cerevisiae deletion strains, locus YOR070C, strain gyp1, hits give low values 0.982 | S. cerevisiae deletion strains, locus YOR080W, strain dia2, hits give low values 0.956 | S. cerevisiae deletion strains, locus YOR083W, strain WHI5, hits give low values 0.967 | S. cerevisiae deletion strains, locus YOR106W, strain vam3, hits give low values 0.918 | S. cerevisiae deletion strains, locus YOR136W, strain idh2, hits give low values 0.979 | S. cerevisiae deletion strains, locus YOR144C, strain elg1, hits give low values 0.968 | S. cerevisiae deletion strains, locus YOR184W, strain ser1, hits give low values 0.972 | S. cerevisiae deletion strains, locus YOR231W, strain MKK1, hits give low values 0.961 | S. cerevisiae deletion strains, locus YOR265W, strain rbl2, hits give low values 0.976 | S. cerevisiae deletion strains, locus YOR270C, strain vph1, hits give low values 0.801 | S. cerevisiae deletion strains, locus YOR290C, strain snf2, hits give low values 0.987 | S. cerevisiae deletion strains, locus YOR316C, strain cot1, hits give low values 0.966 | S. cerevisiae deletion strains, locus YPL051W, strain arl3, hits give low values 0.991 | S. cerevisiae deletion strains, locus YPL055C, strain LGE1, hits give low values 0.998 | S. cerevisiae deletion strains, locus YPL078C, strain atp4, hits give low values 0.908 | S. cerevisiae deletion strains, locus YPL106C, strain sse1, hits give low values 1 | S. cerevisiae deletion strains, locus YPL240C, strain hsp82, hits give low values 0.994 | S. cerevisiae deletion strains, locus YPL241C, strain CIN2, hits give low values 0.996 | S. cerevisiae deletion strains, locus YPL256C, strain CLN2, hits give low values 0.97 | S. cerevisiae deletion strains, locus YPR119W, strain clb2, hits give low values 0.984 | S. cerevisiae deletion strains, locus YPR141C, strain kar3, hits give low values 0.956 | S. cerevisiae deletion strains, locus YPR163C, strain tif3, hits give low values 0.962 | S. cerevisiae deletion strains, locus YPR167C, strain met16, hits give low values 0.966 | S. cerevisiae deletion strains, strain wtn01, hits give low values 0.971 | S. cerevisiae strains, strain wild type, hits give low values 1.01
